The values below come from PubChem BioAssay (NCATS).

The target of assay [1] is Aldehyde dehydrogenase, mitochondrial (Homo sapiens) (UniProt P05091). Description: qHTS for Inhibitors of the Aldehyde Dehydrogenase Family (ALDH2) Primary screen (AID 2061308). Note: nearly all actives have a fitted effect of over 55% in size.
Assay [2] has as its target Retinaldehyde dehydrogenase 3 (Homo sapiens) (UniProt P47895). Nature of the assay: qHTS for Inhibitors of the Aldehyde Dehydrogenase Family (ALDH1A3) Primary screen (AID 2061315). (In qHTS, concentration-response curves come from the screen itself.)

Records with an inconclusive call do not appear. Entries that show only a call come without a potency. Activity calls are given as the source filed them. Calls come from the whole dose curve; as a rule, active = well fitted curve in the direction sought with a large enough effect; inconclusive = small, poorly fitted or top-dose-only effect, or another doubt; inactive = no such curve, though single readings can be large; an effect the other way counts as inactive or inconclusive.

With `CCN1CCCC1Cn1c(-c2ccccc2)nc2c(NCCOC)nc(C)nc21` (stereo unspecified), the Potency result in assay [1] and in assay [2] was “inactive” throughout.
Turning to `COc1ccccc1NC(=O)C1=C(C)NC(Nc2nc3ccccc3o2)=NC1c1ccccc1Br` (stereo unspecified), the Potency result in assay [1] and in assay [2] was “inactive” in each case.
For `CCOc1ccc(C(=O)Oc2ccc(-c3nc4ccccc4[nH]3)cc2)cc1Cl`, the Potency result in assay [1] and in assay [2] was “inactive” each time.
Regarding `O=S(=O)(Nc1nccs1)c1ccc(NCc2cccc(O)c2)cc1`, the Potency entry in assay [1] and in assay [2] was “inactive” each time.
On to `C[C@@H](N)C(=O)Nc1cccc(-c2nn3c(=O)cc(N4CCNCC4)nc3s2)c1`, for which the Potency entry in assay [1] and in assay [2] was “inactive” in each case.
On to `Cc1cc(NS(=O)(=O)c2ccc(NC(=O)Cc3ccccc3)cc2)no1`, for which the Potency entry in assay [1] and in assay [2] was “inactive” throughout.
Turning to `Cc1ccc(S(=O)(=O)Nc2ccccc2Nc2nc(-c3ccccc3)cs2)cc1`, the Potency result in assay [1] and in assay [2] was “inactive” each time.
Consider `Fc1cccc(CNc2ncnc3ccc(-c4cccnc4)cc23)c1`, for which the Potency result in assay [1] and in assay [2] was “inactive” in each case.
On to `Cc1ccnc(NC(=S)N2CCC(Nc3cccc(C(F)(F)F)c3)CC2)c1`, for which the Potency entry in assay [1] and in assay [2] was “inactive” throughout.
Take `COCCN(CCOC)c1nc(C)nc2c1nc(-c1ccccc1)n2CCCN(C)C`: the Potency result in assay [1] and in assay [2] was “inactive” each time.
Regarding `COc1ccc(N2Cc3cccc(C(=O)O)c3C2=O)cc1OC`, the Potency entry in assay [1] and in assay [2] was “inactive” each time.
For the molecule `O=C(NCCc1nc2ccccc2n1CCOc1ccc(Cl)cc1)C1CCCCC1`, the Potency result in assay [1] and in assay [2] was “inactive” each time.
For `CCNc1cccc(S(=O)(=O)N2CCCN(S(=O)(=O)c3ccc4c(c3)OCCO4)CC2)c1`, the Potency result in assay [1] and in assay [2] was “inactive” each time.
As to `Cc1cc(NS(=O)(=O)c2ccc(N(C)C(=O)Cc3ccc(Cl)c(Cl)c3)cc2)no1`, the Potency result in assay [1] and in assay [2] was “inactive” each time.
For the molecule `Cc1cc(N[S+](=O)([O-])c2ccc(NC(=O)Cc3ccc(F)c(C)c3)cc2)no1`, the Potency entry in assay [1] and in assay [2] was “inactive” in each case.
Consider `CC(=O)Nc1cccc(S(=O)(=O)N2CCN(S(=O)(=O)c3ccc4c(c3)OCCO4)CC2)c1`, for which the Potency result in assay [1] and in assay [2] was “inactive” in each case.
Take `CC(C)c1ccccc1-c1nccc(NCc2ccc(-c3ccnc(C(F)(F)F)c3)cc2)n1`: the Potency result in assay [1] and in assay [2] was “inactive” each time.
Turning to `CC(=O)Nc1ccc(S(=O)(=O)N2CCN(S(=O)(=O)c3c(F)cccc3F)CC2)cc1`, the Potency result in assay [1] and in assay [2] was “inactive” throughout.
`COc1cc(C(=O)Nc2nc(-c3ccccc3)cs2)ccc1NS(=O)(=O)c1ccc(C)cc1`: the Potency result in assay [1] and in assay [2] was “inactive” each time.
As to `Cc1ccc(C2=NN(CC(=O)N(C)C(C)c3ccco3)C(=O)C2)cc1` (stereo unspecified), the Potency result in assay [1] and in assay [2] was “inactive” in each case.
Take `Cc1cc(C)nc(NC(=S)N2CCN(S(=O)(=O)c3cccc(C(F)(F)F)c3)CC2)c1`: the Potency entry in assay [1] and in assay [2] was “inactive” each time.
On to `COc1ccc(OC)c(-c2nnc3n2N=C(c2ccc(OC)c(OC4CCCC4)c2)CS3)c1`, for which the Potency entry in assay [1] and in assay [2] was “inactive” in each case.
Turning to `CC(C)CC(O)C(=O)Nc1cc(C(F)(F)F)ccc1Cl` (stereo unspecified), the Potency entry in assay [1] and in assay [2] was “inactive” each time.
Regarding `CN(C)c1cccc(-c2nc(N3CCC(C(N)=O)CC3)ncc2F)c1`, the Potency entry in assay [1] and in assay [2] was “inactive” each time.
As for `COC1CC(O[C@H]2CC[C@]3(C)C4CC[C@]5(C)C(C6=CC(=O)OC6)=CCC56OC46CC[C@@H]3C2)OC(C)C1O[C@@H]1O[C@H](CO[C@@H]2O[C@H](CO)[C@@H](O)[C@H](O)[C@H]2O)[C@@H](O)[C@H](O)[C@H]1O` (stereo partly specified), the Potency entry in assay [1] and in assay [2] was “inactive” each time.
Regarding `Cc1noc(C)c1-c1ccc(Nc2nc(-c3ccncc3)nc3ccccc23)cc1F`, the Potency entry in assay [1] and in assay [2] was “inactive” each time.
For the molecule `COc1ccccc1-c1nnc2n1N=C(c1c(OC)cccc1OC)CS2`, the Potency result in assay [1] and in assay [2] was “inactive” each time.
For the molecule `O=C(OCC#CCSc1nnc(-c2cccc3ccccc23)o1)c1cccc2[nH]ccc12`, the Potency result in assay [1] and in assay [2] was “inactive” in each case.
`Cc1ccccc1-c1nc(NCc2cccs2)c2ccccc2n1`: the Potency entry in assay [1] and in assay [2] was “inactive” in each case.
With `COc1cc(OC)cc(-c2nnc3n2N=C(c2ccc(OC)c(OC)c2)CS3)c1`, the Potency result in assay [1] and in assay [2] was “inactive” in each case.
With `NC(=O)c1ccnc2c(O)cccc12`, the Potency entry in assay [1] and in assay [2] was “inactive” throughout.
On to `CCC(=O)Nc1ccc(Cl)cc1C(=O)c1ccc[nH]1`, for which the Potency entry in assay [1] and in assay [2] was “inactive” in each case.
As to `Cc1ccc([S+](=O)([O-])n2cc(Cc3ccc(-c4ccccc4)cc3)c3ccccc32)cc1`, the Potency entry in assay [1] and in assay [2] was “inactive” in each case.
For `O=C(c1ccccc1)N1CCN(c2nc(-c3cccs3)nc3ccccc23)CC1`, the Potency result in assay [1] and in assay [2] was “inactive” each time.
As for `O=C1CCCC2=C1C(c1[nH]ncc1Cl)NC(=NCc1ccco1)N2` (stereo unspecified), the Potency entry in assay [1] and in assay [2] was “inactive” each time.
`N#Cc1nc(Nc2cc(F)cc(F)c2)c2ncn(CCCO)c2n1`: the Potency entry in assay [1] and in assay [2] was “inactive” each time.
`Cc1cc2c(s1)c1cnn(Cc3c(C)cc(F)cc3C)c(=O)c1n2C`: the Potency result in assay [1] and in assay [2] was “inactive” in each case.
As to `Cc1ccc(/C=C/C(=O)Nc2cccc([S+](=O)([O-])Nc3ccccc3F)c2)cc1`, the Potency result in assay [1] and in assay [2] was “inactive” each time.
